The source of these data is PubChem BioAssay (EPA / NIEHS).

Results filed as inconclusive are left out. Active and inactive are the calls of the source. How the source made its calls, unless noted: active means hit-call score of the fitted dose curve at least 0.9, where 1 is the maximum; inactive means score below 0.9.

Test [1] in a line: ATG_TGFb_CIS: Attagene CIS-FACTORIAL HepG2 Assay for human Transforming Growth Factor (TGF) (AID 2282967). The following applies: HepG2 Attagene CIS TGFb reporter, mRNA transcription; actives raise or lower the signal. In short, it runs like this:
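Transcript-level reporter readout: HepG2 transfectants, 24 h exposure, RNA to cDNA, reporter-specific PCR, fluorescent primer extension, capillary sizing against ROX standards. Gain- or loss-of-signal relative to DMSO.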

Test [2] is described as follows: ATG_VDRE_CIS: Attagene CIS-FACTORIAL HepG2 Assay for human Vitamin D Receptor Element (VDRE) (AID 2282968). The following applies: HepG2 VDRE cis-reporter transcription, actives raise or lower the signal. In short, it runs like this:
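In transiently transfected HepG2 liver cells, gain or loss of reporter mRNA after 24 h exposure is scored relative to DMSO, using fluorescence detection by capillary electrophoresis of RT-PCR products.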

The target in test [3] is Estrogen receptor (Homo sapiens) (UniProt P03372). Description: ATG_ERa_TRANS: Attagene TRANS-FACTORIAL HepG2 Assay for human Estrogen Receptor alpha (ERa) (AID 2282970; active means hit-call score of the fitted dose curve at least 0.9, where 1 is the maximum). The following applies: HepG2 Attagene TRANS ERa GAL4 reporter, mRNA. In short, it runs like this:
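Transactivation via ERa-Gal4 chimera in HepG2; 24 hour incubation; reporter mRNA detected by fluorescence RT-PCR and capillary electrophoresis.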

For test [4], the target named is X-box-binding protein 1 (Homo sapiens) (UniProt P17861). Description: ATG_Xbp1_CIS: Attagene CIS-FACTORIAL HepG2 Assay for human X-box Binding Protein 1 (XBP1) (AID 2282972). The conditions noted are these: HepG2 XBP1 cis-element reporter, Attagene multiplex; actives raise or lower the signal. In short, it runs like this: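 HepG2 cells transiently transfected with cis-regulated multiple reporter transcription units; endogenous transcription factor activity measured 24 hours after chemical dosing. Reporter mRNA quantified by RT-PCR, 6-FAM primer extension, HpaI digestion and capillary electrophoresis; bidirectional fitting versus DMSO.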

Test [5] can be described thus: ATG_M_19_TRANS: Attagene TRANS-FACTORIAL HepG2 Assay for M19 Transcription Factor (Internal Marker) (AID 2282974; active means hit-call score of the fitted dose curve at least 0.9, where 1 is the maximum). The following applies: HepG2 Attagene TRANS-FACTORIAL M19 internal marker reporter. The procedure, abridged: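 After transfection of HepG2 with GAL4-UAS-driven reporter constructs, cells are dosed for 24 h. Total RNA is reverse-transcribed, reporter sequences PCR-amplified and labelled, then HpaI-digested and sized by capillary electrophoresis.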

The target in test [6] is Steroid hormone receptor ERR1 (Homo sapiens) (UniProt P11474). Description: ATG_ERRa_TRANS: Attagene TRANS-FACTORIAL HepG2 Assay for human Estrogen-Related Receptor alpha (ERRa) (AID 2282971; active means hit-call score of the fitted dose curve at least 0.9, where 1 is the maximum). The following applies: HepG2 Attagene TRANS reporter, ERRa transactivation. In short, it runs like this: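 HepG2 cells were transiently transfected with multiple GAL4-UAS reporter units, then dosed with compound for 24 h. Total RNA was reverse-transcribed, reporter cDNA PCR-amplified and fluorescently labelled, and fragments resolved by capillary electrophoresis; induction was compared with DMSO.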

The target in test [7] is Estrogen-related receptor gamma (Homo sapiens) (UniProt P62508). Description: ATG_ERRg_TRANS: Attagene TRANS-FACTORIAL HepG2 Assay for human Estrogen-Related Receptor gamma (ERRg) (AID 2282977; active means hit-call score of the fitted dose curve at least 0.9, where 1 is the maximum;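 further: hits increase reporter signal over DMSO so potencies reflect activators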). The following applies: HepG2 Attagene TRANS reporter, ERRg transactivation. The procedure, abridged:
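Transient HepG2 transfectants, 24 h compound exposure, GAL4-UAS reporter mRNA by RT-PCR/6-FAM labelling/capillary electrophoresis; positive direction vs DMSO.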

Test [8] can be described thus: ATG_GAL4_TRANS: Attagene TRANS-FACTORIAL HepG2 Assay for GAL4 (Internal Marker) (AID 2282976; active means hit-call score of the fitted dose curve at least 0.9, where 1 is the maximum). The following applies: HepG2 Attagene TRANS GAL4 internal marker reporter. In short, it runs like this: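 Fluorescence from capillary electrophoresis of labelled RT-PCR products quantifies reporter mRNA induction after 24 h dosing of HepG2 cells carrying transfected GAL4-UAS reporter transcription units. Vehicle DMSO serves as baseline.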

Test [9] has as its target Glucocorticoid receptor (Homo sapiens) (UniProt P04150). Description: ATG_GR_TRANS: Attagene TRANS-FACTORIAL HepG2 Assay for human Glucocorticoid Receptor (GR) (AID 2282978; active means hit-call score of the fitted dose curve at least 0.9, where 1 is the maximum;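 further: activators score as hits since higher reporter transcript over DMSO is fitted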). The conditions noted are these: HepG2 Attagene TRANS GR reporter, mRNA transcription. In short, it runs like this:
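Multiplexed TRANS reporter system, HepG2; 24 h exposure; RNA → oligo(dT) RT → reporter-specific PCR → 6-FAM primer extension → HpaI cut → CE fluorescence. Gain-of-signal vs DMSO.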

The target of test [10] is Nuclear receptor subfamily 1 group I member 3 (Homo sapiens) (UniProt Q14994). Description: ATG_CAR_TRANS: Attagene TRANS-FACTORIAL HepG2 Assay for human Constitutive Androstane Receptor (CAR) (AID 2282969; active means hit-call score of the fitted dose curve at least 0.9, where 1 is the maximum;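 further: activators raise reporter mRNA above DMSO so AC50 marks induction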). The conditions noted are these: HepG2 Attagene TRANS-FACTORIAL CAR reporter. In short, it runs like this:
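Readout is reporter mRNA induction, quantified by fluorescent primer extension and capillary electrophoresis after RT-PCR. Cells were HepG2 transiently carrying chimeric NR-Gal4 constructs with GAL4-UAS reporters, treated for 24 h; activity scored upward from DMSO.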

Chain of Steroid hormone receptor ERR1 (Homo sapiens) (P11474 whole entry, looked up, the tested form may be a part): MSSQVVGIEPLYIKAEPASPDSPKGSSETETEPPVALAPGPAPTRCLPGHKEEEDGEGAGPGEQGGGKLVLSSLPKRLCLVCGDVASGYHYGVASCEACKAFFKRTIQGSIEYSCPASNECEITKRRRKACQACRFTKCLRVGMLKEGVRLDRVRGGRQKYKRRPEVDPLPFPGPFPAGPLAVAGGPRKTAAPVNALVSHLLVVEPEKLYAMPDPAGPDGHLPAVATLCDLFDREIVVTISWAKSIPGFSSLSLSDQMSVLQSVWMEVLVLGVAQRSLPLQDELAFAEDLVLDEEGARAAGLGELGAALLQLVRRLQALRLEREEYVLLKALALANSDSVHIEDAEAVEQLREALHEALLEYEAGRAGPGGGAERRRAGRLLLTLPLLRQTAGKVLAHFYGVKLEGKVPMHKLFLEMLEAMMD
Chain of Glucocorticoid receptor (Homo sapiens) (P04150 whole entry, looked up): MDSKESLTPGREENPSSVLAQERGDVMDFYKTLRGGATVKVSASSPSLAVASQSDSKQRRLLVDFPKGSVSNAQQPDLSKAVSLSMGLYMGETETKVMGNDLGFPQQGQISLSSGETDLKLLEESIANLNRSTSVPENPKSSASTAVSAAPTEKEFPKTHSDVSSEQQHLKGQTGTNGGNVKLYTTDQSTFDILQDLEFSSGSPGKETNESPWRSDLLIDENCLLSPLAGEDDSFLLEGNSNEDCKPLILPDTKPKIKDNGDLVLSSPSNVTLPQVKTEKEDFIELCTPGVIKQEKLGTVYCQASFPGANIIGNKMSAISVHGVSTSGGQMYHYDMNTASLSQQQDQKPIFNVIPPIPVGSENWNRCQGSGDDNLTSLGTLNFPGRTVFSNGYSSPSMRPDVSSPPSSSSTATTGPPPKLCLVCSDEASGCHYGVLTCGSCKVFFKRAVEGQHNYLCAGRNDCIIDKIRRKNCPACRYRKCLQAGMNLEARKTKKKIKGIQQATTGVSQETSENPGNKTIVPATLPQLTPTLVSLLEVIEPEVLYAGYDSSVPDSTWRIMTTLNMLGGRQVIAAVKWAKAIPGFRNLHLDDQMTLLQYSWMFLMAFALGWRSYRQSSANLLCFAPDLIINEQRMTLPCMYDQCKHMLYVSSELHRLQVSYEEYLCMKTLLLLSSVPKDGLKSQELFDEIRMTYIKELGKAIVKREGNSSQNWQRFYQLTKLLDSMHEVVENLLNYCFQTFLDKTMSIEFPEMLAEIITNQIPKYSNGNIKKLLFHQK
Chain of Nuclear receptor subfamily 1 group I member 3 (Homo sapiens) (Q14994 whole entry, looked up, the tested form may be a part): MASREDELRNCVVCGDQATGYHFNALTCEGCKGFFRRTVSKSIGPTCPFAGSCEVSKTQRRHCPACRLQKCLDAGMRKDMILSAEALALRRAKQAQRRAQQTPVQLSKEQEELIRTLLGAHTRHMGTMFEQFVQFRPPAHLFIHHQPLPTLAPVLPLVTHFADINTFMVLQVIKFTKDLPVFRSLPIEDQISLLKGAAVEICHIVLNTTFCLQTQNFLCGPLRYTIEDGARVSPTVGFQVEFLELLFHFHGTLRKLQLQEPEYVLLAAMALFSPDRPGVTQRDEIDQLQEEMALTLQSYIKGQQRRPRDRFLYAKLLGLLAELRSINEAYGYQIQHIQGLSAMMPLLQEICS
Chain of Estrogen-related receptor gamma (Homo sapiens) (P62508 whole entry, looked up, the tested form may be a part): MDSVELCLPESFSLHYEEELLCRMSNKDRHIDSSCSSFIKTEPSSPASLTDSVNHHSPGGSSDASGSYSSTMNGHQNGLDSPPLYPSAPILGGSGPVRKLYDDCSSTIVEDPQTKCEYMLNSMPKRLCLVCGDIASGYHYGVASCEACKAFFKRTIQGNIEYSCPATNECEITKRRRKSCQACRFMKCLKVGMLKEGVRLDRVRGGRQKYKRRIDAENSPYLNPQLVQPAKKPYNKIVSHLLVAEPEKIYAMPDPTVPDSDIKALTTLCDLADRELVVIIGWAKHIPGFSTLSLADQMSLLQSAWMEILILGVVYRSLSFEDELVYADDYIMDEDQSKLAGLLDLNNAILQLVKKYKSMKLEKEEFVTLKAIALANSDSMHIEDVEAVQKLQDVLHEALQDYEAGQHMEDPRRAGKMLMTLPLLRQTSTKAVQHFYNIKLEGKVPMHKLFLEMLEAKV
Chain of Estrogen receptor (Homo sapiens) (P03372 whole entry, looked up, the tested form may be a part): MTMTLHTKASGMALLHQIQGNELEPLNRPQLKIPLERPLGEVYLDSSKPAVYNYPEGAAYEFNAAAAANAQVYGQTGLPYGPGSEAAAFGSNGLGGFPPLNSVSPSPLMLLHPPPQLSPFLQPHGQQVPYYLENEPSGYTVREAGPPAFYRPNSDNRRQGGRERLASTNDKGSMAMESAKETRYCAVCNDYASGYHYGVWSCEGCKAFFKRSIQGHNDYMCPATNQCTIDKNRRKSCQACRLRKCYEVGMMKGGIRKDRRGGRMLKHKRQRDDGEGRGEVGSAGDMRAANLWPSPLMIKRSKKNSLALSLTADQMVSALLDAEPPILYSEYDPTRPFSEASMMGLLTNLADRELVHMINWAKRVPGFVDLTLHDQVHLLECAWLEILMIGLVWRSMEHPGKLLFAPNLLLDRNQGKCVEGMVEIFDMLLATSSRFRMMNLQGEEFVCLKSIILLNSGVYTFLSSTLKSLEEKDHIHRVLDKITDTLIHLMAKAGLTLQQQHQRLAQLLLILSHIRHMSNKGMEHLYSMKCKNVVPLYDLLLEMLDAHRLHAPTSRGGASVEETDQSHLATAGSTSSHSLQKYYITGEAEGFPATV
Chain of X-box-binding protein 1 (Homo sapiens) (P17861 whole entry, looked up): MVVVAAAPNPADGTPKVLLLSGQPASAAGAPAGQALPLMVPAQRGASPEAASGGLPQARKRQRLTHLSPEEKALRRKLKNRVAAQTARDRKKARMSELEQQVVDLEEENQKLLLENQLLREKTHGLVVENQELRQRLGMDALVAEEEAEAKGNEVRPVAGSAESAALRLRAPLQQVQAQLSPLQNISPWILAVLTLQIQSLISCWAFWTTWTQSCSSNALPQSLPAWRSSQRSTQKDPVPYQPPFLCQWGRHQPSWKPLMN

The AC50 is the concentration giving half of the maximal activity seen. On to `Oc1ccc(O)cc1`, for which the result in test [1] and in [2] was inactive. Further, the AC50 in test [3] was 59.9 µM (active); in test [4], 114 µM (active).

In the case of `CN(C)C(=O)NC1(c2ccccc2)CCN(CC[C@@]2(c3ccc(F)c(F)c3)CN(C(=O)c3ccccc3)CCO2)CC1`, the molecule was called inactive in test [1], in [4] and in test [5]. For the same molecule, in [2], the AC50 is 4.16 µM (active).

On to `Cc1cc(SC2=C(O)C[C@@](CCc3ccc(N)cc3)(C(C)C)OC2=O)c(C(C)(C)C)cc1CO`, for which the molecule was classed as inactive in [1], in test [6], in [4], in test [5] and in test [7]. Further, the AC50 in [2] was 5.63 µM (active).

Regarding `CC(=O)[C@@]1(O)CC[C@H]2[C@@H]3CCC4=CC(=O)CC[C@]4(C)[C@H]3CC[C@@]21C`, the outcome in test [1], in test [2], in test [4], in [5] and in test [8] was inactive.

For the molecule `O=C1OC(c2ccc(O)cc2)(c2ccc(O)cc2)c2ccccc21`, the molecule was called inactive in test [1] and in [5]. In addition, the AC50 is 6.27 µM (active) in [2] and 30 µM (active) in test [4].

Turning to `CCCCCCCCCC[N+](C)(C)[O-]`, the outcome in test [1], in [2], in test [6], in test [4], in test [5] and in test [7] was inactive. Further, in test [9], the result was inactive.

On to `O=[Si]=O`, for which the molecule was called inactive in test [1], in [2], in test [3], in test [4], in test [5] and in [8]. In test [7], the molecule was classed as inactive.

As for `CCCCCCCC(=O)OC`, the molecule was called inactive in test [1], in test [2], in test [3], in test [4] and in test [5].

Consider `CCCCCCC(CCCCCCCCCCC(=O)OCC(COC(C)=O)OC(C)=O)OC(C)=O` (configuration not stated), for which the molecule was classed as inactive in [1], in test [2] and in [4].

On to `CN(C)C(=O)NC1(c2ccccc2)CCN(CCC[C@]2(c3ccc(Cl)c(Cl)c3)CCCN(C(=O)c3ccccc3)C2)CC1`, for which the outcome in test [1] and in test [5] was inactive. Besides, the AC50 in test [2] was 2.75 µM (active); in test [4], 4.69 µM (active).

As to `CCCCCCCCCCCCCCOS(=O)(=O)O`, the AC50 in test [1] was 15.1 µM (active). In addition, the call in test [2] and in test [4] was inactive.

Consider `CO[C@@H]1COCC[C@@H]1N[C@@H]1CC[C@@](C(=O)N2CCc3ncc(C(F)(F)F)cc3C2)(C(C)C)C1`, for which the call in [1], in [2], in test [4], in test [5] and in [8] was inactive.

As for `CC(C)COC(=O)CCCCC(=O)OCC(C)C`, the outcome in test [1], in test [2], in [4] and in test [5] was inactive.

Regarding `Nc1nc(Cl)nc2c1ncn2[C@H]1C[C@H](O)[C@@H](CO)O1`, the outcome in [1], in [2] and in [4] was inactive.

Regarding `N[C@@H](Cc1c[nH]c2ccccc12)C(=O)O`, the result in [1], in test [2], in test [4], in test [5] and in test [8] was inactive.

`C=CCc1ccc(OC)c(OC)c1`: the molecule was called inactive in test [1], in test [2], in test [4] and in [5].

As for `CC(C)c1cccc(C(C)C)c1`, the result in [1], in test [2], in [6], in test [4] and in [5] was inactive.

On to `CC(C)OC(=O)C(C)(C)Oc1ccc(C(=O)c2ccc(Cl)cc2)cc1`, for which the call in test [1] and in [8] was inactive. Also, the AC50 in test [2] is 27.6 µM (active); in [3], 27.1 µM (active); in [4], 54.4 µM (active).

Consider `CCc1nc(N)nc(N)c1-c1ccc(Cl)cc1`, for which the molecule was called inactive in test [1] and in test [3]. Moreover, the AC50 was 100 µM (active) in [2] and 147 µM (active) in test [4].

Consider `COC(=O)CCCC(=O)OC`, for which the call in [1], in test [2] and in [4] was inactive.

Regarding `O=C(Oc1ccccc1)c1cccc(C(=O)Oc2ccccc2)c1`, the result in test [1], in [2], in test [4], in test [5] and in test [8] was inactive.

`CC1(C)C(=O)NC(=O)N1CO`: the call in test [1], in test [2], in test [4], in test [5] and in [8] was inactive. The AC50 in test [3] was 123 µM (active).

Regarding `Cc1ccc(C(C)(C)C)c(O)c1`, the molecule was classed as inactive in [1] and in test [7]. The AC50 is 151 µM (active) in test [2], 6.64 µM (active) in test [3] and 139 µM (active) in test [4].

Consider `CS(=O)(=O)c1ccc([C@@H](C[C@H]2CCC(=O)C2)C(=O)Nc2cnccn2)cc1Cl`, for which the outcome in [1], in test [2], in test [3], in test [4] and in [5] was inactive.

As for `CC(=O)CC(c1ccccc1)c1c(O)c2ccccc2oc1=O` (configuration not stated), the molecule was classed as inactive in test [1], in [2], in [4], in [5] and in [8].

For `Cc1occc(=O)c1O`, the call in [1], in [2], in [4], in [5] and in test [8] was inactive.

Take `CCC(C)N(C)C(=O)c1cc2ccccc2c(-c2ccccc2Cl)n1` (configuration not stated): the call in [1], in test [3], in test [4] and in test [5] was inactive. Besides, in test [2], the AC50 was 1.54 µM (active).

In the case of `CC(C)NCC(O)c1ccc(O)c(O)c1` (configuration not stated), the outcome in test [1], in [2], in test [6], in test [4] and in test [8] was inactive.

Regarding `O=C(O)c1[nH]n(-c2ccc(S(=O)(=O)O)cc2)c(=O)c1N=Nc1ccc(S(=O)(=O)O)cc1`, the outcome in test [1], in test [2], in test [3], in test [4] and in test [8] was inactive.

In the case of `Nc1nc(=S)c2[nH]cnc2[nH]1`, the molecule was called inactive in test [1], in test [10], in test [3] and in test [4].

With `CC(=O)OC1CC(C)OC(C)O1` (configuration not stated), the result in [1], in test [10], in [6], in test [4], in [5] and in test [8] was inactive. Also, the call in test [7] was inactive.

As for `CN(C)CCCN1c2ccccc2Sc2ccc(Cl)cc21`, the outcome in test [1], in test [4] and in test [9] was inactive. Besides, the AC50 in test [2] is 11.1 µM (active).

As to `CCCCC(CC)COP(=O)(OCC(CC)CCCC)OCC(CC)CCCC` (configuration not stated), the outcome in test [1], in [4], in test [8] and in [9] was inactive. Besides, the AC50 in test [2] is 0.61 µM (active).

As for `O=C1NC(=O)C(c2ccccc2)(c2ccccc2)N1`, the molecule was called inactive in test [1] and in test [4].

With `COC(=O)[C@H]1[C@H]2C[C@@H]3c4[nH]c5cc(OC)ccc5c4CCN3C[C@H]2C[C@@H](OC(=O)c2cc(OC)c(OC)c(OC)c2)[C@@H]1OC`, the call in [1] and in [4] was inactive.

For the molecule `Cn1cnc2c1c(=O)[nH]c(=O)n2C`, the call in test [1], in test [2], in test [4] and in [8] was inactive.

In the case of `CC(C)(O)c1ccc(CNC(=O)c2cccnc2Oc2ccc(F)cc2)cc1`, the molecule was called inactive in test [1], in [10], in [6], in test [4], in test [5] and in [8].

Take `CC(=O)OCC(COC(C)=O)OC(C)=O`: the call in test [1], in [2], in [4] and in test [7] was inactive.

`O=Cc1ccccc1C=O`: the molecule was called inactive in test [1], in [4] and in test [8].
